# Calls of active or inactive are those of the source. The call rests on the fitted dose curve; in most records, active means well fitted activation curve with a large enough effect in the repeat runs; inconclusive means weak or mixed curves; inactive means flat fitted curve, though single readings scatter.
# Assay: Caspase-3/7 induction in CHO-K1 cells by small molecules, qHTS assay (AID 1346980); further: nearly all actives have a fitted effect of over 15% in size
# Settings: CHO-K1 caspase-3/7 induction, Caspase-Glo luminescence, 17 h; series mostly up to 92.4 µM; caspase-3/7 activation: at the top concentration
# Source text: National Center for Advancing Translational Sciences [NCATS]
# NIH Chemical Genomics Center [NCGC]
# U.S. Environmental Protection Agency [EPA]
# National Institutes of Environmental Health Sciences [NIEHS]
# National Toxicology Program [NTP]
# Apoptosis is a process of programmed cell death and plays a central role in the development of multicellular organisms. It is a highly regulated process and induces cell death by activating caspases, which are the members of cysteine aspartic acid-specific protease (caspase) family. Caspases involved in apoptosis are classified by their mechanism of action as initiator caspases (caspase-2, -8, -9 and -10) and executioner caspases (caspase-3, -6, and -7). Inhibition of apoptosis results in number of cancers, autoimmune diseases, inflammatory diseases and viral infection. To identify small molecule compounds that induce apoptosis, a homogeneous, luminescent Caspase-Glo 3/7 assay was used. Wild type CHO-K1 cells were used to screen Tox21 libraries for identifying caspase-3/7 activity inducers.
# CHO-K1 cells were dispensed at 1,500 per well in 5uL of culture medium into white solid bottom 1536-well plates (Corning Life Sciences, Corning, NY) using a Multidrop Combi (Thermo Scientific, Waltham, MA) dispenser. The assay plates were incubated at 37 C and 5% CO2 for 5hr, and then 23nL of compounds dissolved in DMSO and positive control were transferred using a Pintool station (Wako, San Diego, CA). The assay plates were incubated at 37C and 5% CO2 for 17hr. For caspase-3/7 activity read, 4uL of Caspase-Glo 3/7 reagent (Promega Corporation, Madison, WI) was added to each well of the assay plates using Flying Reagent Dispenser (FRD, Aurora Discovery, San Diego, CA) and incubated the assay plates at room temperature for 30min. The luminescence signal was quantified using a ViewLux plate reader (Perkin Elmer, Shelton, CT).
# On the % scale 0 is the no-effect control and ±100 the full control effect.
row,SMILES,caspase-3/7 activation
1,CC[C@H](NC(=O)c1cc(F)ccc1NS(=O)(=O)c1cccc2cccnc12)c1ccccc1,2.83% (inactive)
2,CC1CC(=O)NN=C1c1ccc(NCC(C)(C)NCC(O)COc2cc(Cl)ccc2C#N)cc1 (stereo not given),0.395% [at 42.5 µM] (inactive)
3,Cc1nc2ccccn2c(=O)c1CCN1CCC(C(=O)c2ccc(F)cc2)CC1,-0.037% [at 42.5 µM] (inactive)
4,CCC(C)(O)CCC=C(C)C (stereo not given),-1.05% (inactive)
5,CCCCC(CC)C(=O)OCCOCCOCCOCCOC(=O)C(CC)CCCC (stereo not given),-1.66% (inactive)
6,O=C(O)Cc1ccc(-c2ccccc2)cc1,-3.77% [at 42.5 µM] (inactive)
7,Oc1ccc(Nc2ccccc2)cc1,0.0523% (inactive)
8,C=CC(=C)CCCC(C)(C)OC(C)=O,0.497% (inactive)
9,CCC(Cc1ccccc1)(C(=O)c1ccc(N2CCOCC2)cc1)N(C)C (stereo not given),0.436% (inactive)
10,C/C=C(\C)C(=O)OCCC(C)CCC=C(C)C (stereo not given),-2.19% (inactive)
11,CCOC(=O)CC(=O)C(=O)OCC,-0.13% (inactive)
12,O=C(O)C(Cc1cc(I)c(O)c(I)c1)c1ccccc1 (stereo not given),-0.305% [at 42.5 µM] (inactive)
13,CN1Cc2cc(C(=O)N3CCC(C4CCNCC4)CC3)ccc2N[C@@H](CC(=O)O)C1=O,-1.14% [at 42.5 µM] (inactive)
14,Nc1ccc(Cl)cc1[N+](=O)[O-],0.416% (inactive)
15,CCCCCCCCCCCCCCCCBr,-0.176% [at 19 µM] (inactive)
16,c1cc[c]([Bi]([c]2ccccc2)[c]2ccccc2)cc1,9.56% (inactive)
17,OCC1CC=CCC1 (stereo not given),-0.0462% (inactive)
18,Cc1cc(S(=O)(=O)O)ccc1N=Nc1c(O)ccc2ccccc12,-6.81% (inactive)
19,O=[N+]([O-])c1cccc(S(=O)(=O)NCCNS(=O)(=O)c2cccc([N+](=O)[O-])c2)c1,0.152% [at 42.5 µM] (inactive)
20,CC1C2CC(CC2C2CCCC(O)C2)C1(C)C (stereo not given),11.7% (inactive)

row,SMILES,caspase-3/7 activation
1,N#C/C(=C1\SCC(c2ccccc2Cl)S1)n1ccnc1 (stereo not given),-1.38% [at 42.5 µM] (inactive)
2,O=C(CCC1CCN(Cc2ccccc2)CC1)c1ccc2c(c1)NCCCC2,-0.722% [at 42.5 µM] (inactive)
3,CCCC(=O)O[C@]1(C(=O)COC(=O)CC)CC[C@H]2[C@@H]3CCC4=CC(=O)CC[C@]4(C)[C@H]3[C@@H](O)C[C@@]21C,1.2% [at 19 µM] (inactive)
4,COc1cc2[nH]c(=O)[nH]c(=O)c2cc1OC,2.34% [at 42.5 µM] (inactive)
5,CC(=N\O)/C(C)=N/O,1.42% (inactive)
6,COC(=O)c1cc(S(N)(=O)=O)ccc1OC,-0.207% [at 42.5 µM] (inactive)
7,Cn1c(=O)c2c(ncn2CC(=O)O)n(C)c1=O,-0.507% [at 42.5 µM] (inactive)
8,NC(=O)Cn1c(=O)cc(CCN2CCN(c3nccc4sccc34)CC2)c2ccc(F)cc21,-0.88% (inactive)
9,O=C(O)c1cccnc1C(=O)O,-0.898% (inactive)
10,O=C(c1ccc(O)cc1)c1ccc(Cl)cc1,-3.51% (inactive)
11,C[Si](NC1CCCCC1)(NC1CCCCC1)NC1CCCCC1,-1.42% (inactive)
12,CC[C@@H]([C@H](C)O)n1ncn(-c2ccc(N3CCN(c4ccc(OC[C@@H]5CO[C@@](Cn6cncn6)(c6ccc(F)cc6F)C5)cc4)CC3)cc2)c1=O,-0.561% [at 42.5 µM] (inactive)
13,CC(C)(CCl)c1ccccc1,-0.0985% (inactive)
14,NCC1CCCC(CN)C1 (stereo not given),0.581% (inactive)
15,COc1ccc(C(=O)c2cccc(O)c2)c(OC)c1,0.352% (inactive)
16,COc1cc2c(N3CCN(C(=O)Nc4ccc(OC(C)C)cc4)CC3)ncnc2cc1OCCCN1CCCCC1,0.0109% [at 42.5 µM] (inactive)
17,CCc1nn(CCCN2CCN(c3cccc(Cl)c3)CC2)c(=O)n1CCOc1ccccc1,-2.59% [at 42.5 µM] (inactive)
18,CN1CCN(c2c(F)cc3c(=O)c(C(=O)O)cn4c3c2OCN4C)CC1,0.0403% [at 19 µM] (inactive)
19,CC(=O)[C@H]1CC[C@H]2[C@@H]3C=CC4=CC(=O)CC[C@@]4(C)[C@@H]3CC[C@]12C,-2.27% [at 42.5 µM] (inactive)
20,CC(C)C(OC(=O)c1ccccc1)C(C)(C)COC(=O)c1ccccc1 (stereo not given),-0.846% (inactive)

# — PubChem BioAssay (Tox21)
